Assay results as given in PubChem BioAssay (EPA / NIEHS).
Inconclusive results are not listed. The source made the active and inactive calls. The calls were made as follows: active = hit-call score of the fitted dose curve at least 0.9, where 1 is the maximum; inconclusive = response in the unintended direction; inactive = score below 0.9.

Legend:
[1] = target: human Thyroid hormone Receptor alpha (TRa), THRA (gene 7067) (UniProt P10827); test: ATG_hTRa_XSP1: Attagene TRANS-FACTORIAL Multi-Species (XSP1) HepG2 Assay for human Thyroid hormone Receptor alpha (TRa) (AID 2283805)
Method in brief: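 HepG2 cells transiently transfected with GAL4-UAS reporter units expressing chimeric NR-Gal4 proteins, dosed 24 hours with 3 nM 6-alpha-fluorotestosterone present. Reporter mRNA measured by RT-PCR and capillary electrophoresis; gain of signal fitted versus DMSO.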

[2] = target: zebrafish Thyroid Hormone Receptor alpha (TRa), thraa (gene 30670) (UniProt Q98867); test: ATG_zfTRa_XSP1: Attagene TRANS-FACTORIAL Multi-Species (XSP1) HepG2 Assay for zebrafish Thyroid Hormone Receptor alpha (TRa) (AID 2283807)
Method in brief: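 HepG2 cells transiently transfected with GAL4-UAS reporter units including a zebrafish TRa–Gal4 chimera, dosed 24 h with 3 nM 6-alpha-fluorotestosterone present. Reporter mRNA quantified by RT-PCR and capillary electrophoresis; gain versus DMSO.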

[3] = target: human Thyroid hormone Receptor beta (TRb), THRB (gene 7068) (UniProt P10828); test: ATG_hTRb_XSP1: Attagene TRANS-FACTORIAL Multi-Species (XSP1) HepG2 Assay for human Thyroid hormone Receptor beta (TRb) (AID 2283808)
Method in brief: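 HepG2 cells transiently transfected with reporter units driving GAL4-UAS reporters for chimeric NR-Gal4 proteins; 24 h chemical exposure with 3 nM 6-alpha-fluorotestosterone present. Reporter mRNA quantified by RT-PCR and capillary electrophoresis, gain of signal versus DMSO.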

[4] = target: zebrafish Thyroid Hormone Receptor beta (TRb), thrb (gene 30607) (UniProt Q9PVE4); test: ATG_zfTRb_XSP1: Attagene TRANS-FACTORIAL Multi-Species (XSP1) HepG2 Assay for zebrafish Thyroid Hormone Receptor beta (TRb) (AID 2283809)
Method in brief: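 HepG2 cells transiently transfected with multiplexed GAL4-UAS reporter units expressing chimeric zebrafish TRb–Gal4. Dosed 24 h with 3 nM 6-alpha-fluorotestosterone present; reporter mRNA measured by RT-PCR, HpaI digestion and capillary electrophoresis; gain of signal versus DMSO.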

[5] = ATG_M_06_XSP2: Attagene TRANS-FACTORIAL Multi-Species (XSP2) HepG2 Assay for M06 Transcription Factor (Internal Marker) (AID 2283811);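 also: hits are increases in signal above the DMSO baseline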
Method in brief: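 HepG2 cells transiently transfected with GAL4-UAS multiple reporter units, medium containing 3 nM 6-alpha-fluorotestosterone and 1.5 nM norgestrel; reporter mRNA measured 24 hours post-dosing by RT-PCR and capillary electrophoresis. Internal background marker, gain of signal vs DMSO.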

[6] = test system: turtle Estrogen Receptor (ERa), gene 101933533; test: ATG_trERa_XSP2: Attagene TRANS-FACTORIAL Multi-Species (XSP2) HepG2 Assay for turtle Estrogen Receptor (ERa) (AID 2283812);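 also: human HepG2 liver cells transiently expressing turtle ERa-Gal4 chimeric receptor; actives raise reporter signal above DMSO so AC50 reflects agonist activity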
Method in brief: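 HepG2 cells transiently transfected with GAL4-UAS reporter units expressing turtle ERa-Gal4 chimera. Reporter mRNA measured after 24 h dosing by RT-PCR, fluorescent labelling and capillary electrophoresis; gain of signal fitted versus DMSO.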

[7] = target: GAL4 Transcription Factor (Internal Marker), GAL4 (gene 855828) (UniProt P04386); test: ATG_GAL4_XSP2: Attagene TRANS-FACTORIAL Multi-Species (XSP2) HepG2 Assay for GAL4 Transcription Factor (Internal Marker) (AID 2283814);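 also: GAL4 reporter mRNA background control in MRTU transfected cells not a receptor target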
Procedure: ATG_XSP2_multi-species_TRANS is a cell-based, multiplexed assay created by modifying the existing Attagene TRANS-FACTORIAL system to include a panel of nuclear receptors from some or all the following species: human (Homo sapiens), mouse (Mus musculus), frog (Xenopus laevis), zebrafish (Danio rerio), chicken (Gallus gallus), and turtle (Chrysemys picta). The ECOTOX-FACTORIAL format uses HepG2, a human liver cell line, with measurements taken at 24 hours after chemical dosing in a 24-well plate. Xsp2 included 3 nM 6-alpha-fluorotestosterone and 1.5 nM norgestrel to stimulate the androgen receptor.ATG_GAL4_XSP2 is one of 29 assay components measured or calculated from the ATG_XSP2_multi-species_TRANS assay. It is designed to make measurements of mRNA induction, a form of inducible reporter, as detected with fluorescence intensity signals by Reverse transcription polymerase chain reaction (RT-PCR) and Capillary electrophoresis technology.This assay endpoint, ATG_GAL4_XSP2, was analyzed in the positive analysis fitting direction relative to DMSO as the negative control and baseline of activity. […] Furthermore, this assay endpoint can be referred to as a secondary readout, because this assay has produced multiple assay endpoints where this one serves a background control function. […]

[8] = target: zebrafish Estrogen Receptor (ER1), esr1 (gene 259252) (UniProt P57717); test: ATG_zfER1_XSP2: Attagene TRANS-FACTORIAL Multi-Species (XSP2) HepG2 Assay for zebrafish Estrogen Receptor (ER1) (AID 2283816)
Method in brief: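 HepG2 cells transiently transfected with a GAL4-UAS reporter and a chimeric zebrafish ER1-Gal4 construct, dosed 24 h. Reporter mRNA quantified by RT-PCR, labelling, HpaI digestion and capillary electrophoresis, relative to DMSO.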

[9] = target: chicken Estrogen Receptor (ERa), ESR1 (gene 396099) (UniProt P06212); test: ATG_chERa_XSP2: Attagene TRANS-FACTORIAL Multi-Species (XSP2) HepG2 Assay for chicken Estrogen Receptor (ERa) (AID 2283817);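 also: actives raise reporter signal above DMSO so AC50 reflects ER activation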
Method in brief: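 Transiently transfected HepG2 cells expressing chimeric chicken ERa-GAL4 reporter units, dosed 24 h with 3 nM 6-alpha-fluorotestosterone and 1.5 nM norgestrel present. Reporter mRNA measured by RT-PCR and capillary electrophoresis; gain-of-signal fitted relative to DMSO.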

[10] = ATG_XTT_Cytotoxicity_XSP1: Cytotoxicity Assessment in the Attagene TRANS-FACTORIAL Multi-Species (XSP1) HepG2 Assay (AID 2283810)
Method in brief: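 XTT viability readout taken at 24 hours post-dosing in HepG2 liver cells co-treated with 3 nM 6-alpha-fluorotestosterone. Signal loss relative to DMSO controls reflects cytotoxicity.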

Measured: AC50

Sequence of human Thyroid hormone Receptor beta (TRb), THRB (gene 7068) (P10828 whole entry, looked up, the tested form may be a part): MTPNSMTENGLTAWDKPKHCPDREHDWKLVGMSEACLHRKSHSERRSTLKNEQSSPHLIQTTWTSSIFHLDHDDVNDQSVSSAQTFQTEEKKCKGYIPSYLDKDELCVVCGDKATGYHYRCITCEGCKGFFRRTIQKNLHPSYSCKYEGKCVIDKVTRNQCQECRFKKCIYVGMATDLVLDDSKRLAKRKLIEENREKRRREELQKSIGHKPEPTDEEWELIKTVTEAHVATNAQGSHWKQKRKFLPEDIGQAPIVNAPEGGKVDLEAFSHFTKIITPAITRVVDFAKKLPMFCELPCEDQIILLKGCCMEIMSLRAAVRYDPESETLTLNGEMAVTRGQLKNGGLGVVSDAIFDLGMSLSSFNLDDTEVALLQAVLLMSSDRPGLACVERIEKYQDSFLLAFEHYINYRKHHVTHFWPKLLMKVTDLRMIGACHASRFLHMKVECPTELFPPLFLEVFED
Sequence of human Thyroid hormone Receptor alpha (TRa), THRA (gene 7067) (P10827 whole entry, looked up, the tested form may be a part): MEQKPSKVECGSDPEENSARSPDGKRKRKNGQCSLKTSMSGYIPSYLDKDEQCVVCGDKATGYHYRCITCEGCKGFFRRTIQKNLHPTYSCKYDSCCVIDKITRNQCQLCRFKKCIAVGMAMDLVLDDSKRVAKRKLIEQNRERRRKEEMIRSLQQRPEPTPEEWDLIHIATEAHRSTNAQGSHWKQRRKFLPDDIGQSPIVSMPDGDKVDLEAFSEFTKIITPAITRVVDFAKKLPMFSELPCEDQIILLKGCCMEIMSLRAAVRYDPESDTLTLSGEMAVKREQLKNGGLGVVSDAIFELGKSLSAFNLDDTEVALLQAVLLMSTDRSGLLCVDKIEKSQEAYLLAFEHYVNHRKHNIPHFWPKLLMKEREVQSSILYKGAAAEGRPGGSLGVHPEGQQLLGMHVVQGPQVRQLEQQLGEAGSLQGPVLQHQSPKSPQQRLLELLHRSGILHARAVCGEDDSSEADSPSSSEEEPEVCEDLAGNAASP
Sequence of chicken Estrogen Receptor (ERa), ESR1 (gene 396099) (P06212 whole entry, looked up, the tested form may be a part): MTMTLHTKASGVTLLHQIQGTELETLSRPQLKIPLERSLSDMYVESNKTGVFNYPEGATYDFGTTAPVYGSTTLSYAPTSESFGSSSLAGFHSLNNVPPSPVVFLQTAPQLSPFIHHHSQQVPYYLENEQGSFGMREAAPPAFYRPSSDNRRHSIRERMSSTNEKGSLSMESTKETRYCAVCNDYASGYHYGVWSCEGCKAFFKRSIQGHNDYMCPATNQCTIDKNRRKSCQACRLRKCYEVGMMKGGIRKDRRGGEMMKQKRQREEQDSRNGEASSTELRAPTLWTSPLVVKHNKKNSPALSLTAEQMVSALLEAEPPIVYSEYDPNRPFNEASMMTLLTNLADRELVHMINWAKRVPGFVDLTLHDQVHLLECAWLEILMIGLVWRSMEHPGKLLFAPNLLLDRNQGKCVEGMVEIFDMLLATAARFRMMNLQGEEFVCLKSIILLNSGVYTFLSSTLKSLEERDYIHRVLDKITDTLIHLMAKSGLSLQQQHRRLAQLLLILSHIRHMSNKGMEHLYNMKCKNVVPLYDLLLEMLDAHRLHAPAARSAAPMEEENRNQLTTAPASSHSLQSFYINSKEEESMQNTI
Sequence of zebrafish Estrogen Receptor (ER1), esr1 (gene 259252) (P57717 whole entry, looked up, the tested form may be a part): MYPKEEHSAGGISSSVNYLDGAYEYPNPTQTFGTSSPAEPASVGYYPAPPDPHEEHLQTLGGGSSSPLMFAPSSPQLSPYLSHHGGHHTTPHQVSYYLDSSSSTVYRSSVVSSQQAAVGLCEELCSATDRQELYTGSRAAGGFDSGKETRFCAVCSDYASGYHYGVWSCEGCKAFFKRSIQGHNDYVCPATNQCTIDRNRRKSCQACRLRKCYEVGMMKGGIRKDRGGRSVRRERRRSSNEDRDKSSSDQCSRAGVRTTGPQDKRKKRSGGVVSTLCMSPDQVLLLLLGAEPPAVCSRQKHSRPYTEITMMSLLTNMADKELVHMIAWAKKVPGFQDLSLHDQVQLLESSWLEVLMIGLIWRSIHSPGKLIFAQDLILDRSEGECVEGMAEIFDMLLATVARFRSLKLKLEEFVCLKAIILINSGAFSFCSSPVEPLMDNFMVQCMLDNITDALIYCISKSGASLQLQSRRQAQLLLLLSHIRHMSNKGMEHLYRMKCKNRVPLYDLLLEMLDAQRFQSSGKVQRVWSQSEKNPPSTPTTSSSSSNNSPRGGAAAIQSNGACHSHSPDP
Sequence of zebrafish Thyroid Hormone Receptor alpha (TRa), thraa (gene 30670) (Q98867 whole entry, looked up, the tested form may be a part): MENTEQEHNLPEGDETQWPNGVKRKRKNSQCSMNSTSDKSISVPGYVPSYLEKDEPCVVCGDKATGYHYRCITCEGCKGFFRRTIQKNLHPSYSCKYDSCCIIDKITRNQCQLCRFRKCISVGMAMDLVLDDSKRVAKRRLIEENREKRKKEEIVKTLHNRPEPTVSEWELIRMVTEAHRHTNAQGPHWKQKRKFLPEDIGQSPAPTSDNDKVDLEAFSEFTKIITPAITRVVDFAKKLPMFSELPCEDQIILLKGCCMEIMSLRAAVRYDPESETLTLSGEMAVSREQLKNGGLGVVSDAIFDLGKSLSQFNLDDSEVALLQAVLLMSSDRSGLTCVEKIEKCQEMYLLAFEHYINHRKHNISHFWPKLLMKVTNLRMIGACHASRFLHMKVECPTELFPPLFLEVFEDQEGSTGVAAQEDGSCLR
Sequence of zebrafish Thyroid Hormone Receptor beta (TRb), thrb (gene 30607) (Q9PVE4 whole entry, looked up, the tested form may be a part): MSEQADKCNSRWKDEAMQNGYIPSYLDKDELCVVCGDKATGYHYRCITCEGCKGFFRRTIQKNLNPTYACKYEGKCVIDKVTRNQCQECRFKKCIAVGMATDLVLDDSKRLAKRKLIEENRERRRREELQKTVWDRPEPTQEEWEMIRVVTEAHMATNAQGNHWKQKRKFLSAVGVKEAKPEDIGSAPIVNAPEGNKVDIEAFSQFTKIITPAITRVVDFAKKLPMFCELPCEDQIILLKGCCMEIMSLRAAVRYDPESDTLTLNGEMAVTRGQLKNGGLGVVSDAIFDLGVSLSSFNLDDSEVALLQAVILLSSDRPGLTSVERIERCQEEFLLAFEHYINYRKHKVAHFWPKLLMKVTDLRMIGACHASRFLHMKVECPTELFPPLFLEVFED
Sequence of GAL4 Transcription Factor (Internal Marker), GAL4 (gene 855828) (P04386 whole entry, looked up, the tested form may be a part): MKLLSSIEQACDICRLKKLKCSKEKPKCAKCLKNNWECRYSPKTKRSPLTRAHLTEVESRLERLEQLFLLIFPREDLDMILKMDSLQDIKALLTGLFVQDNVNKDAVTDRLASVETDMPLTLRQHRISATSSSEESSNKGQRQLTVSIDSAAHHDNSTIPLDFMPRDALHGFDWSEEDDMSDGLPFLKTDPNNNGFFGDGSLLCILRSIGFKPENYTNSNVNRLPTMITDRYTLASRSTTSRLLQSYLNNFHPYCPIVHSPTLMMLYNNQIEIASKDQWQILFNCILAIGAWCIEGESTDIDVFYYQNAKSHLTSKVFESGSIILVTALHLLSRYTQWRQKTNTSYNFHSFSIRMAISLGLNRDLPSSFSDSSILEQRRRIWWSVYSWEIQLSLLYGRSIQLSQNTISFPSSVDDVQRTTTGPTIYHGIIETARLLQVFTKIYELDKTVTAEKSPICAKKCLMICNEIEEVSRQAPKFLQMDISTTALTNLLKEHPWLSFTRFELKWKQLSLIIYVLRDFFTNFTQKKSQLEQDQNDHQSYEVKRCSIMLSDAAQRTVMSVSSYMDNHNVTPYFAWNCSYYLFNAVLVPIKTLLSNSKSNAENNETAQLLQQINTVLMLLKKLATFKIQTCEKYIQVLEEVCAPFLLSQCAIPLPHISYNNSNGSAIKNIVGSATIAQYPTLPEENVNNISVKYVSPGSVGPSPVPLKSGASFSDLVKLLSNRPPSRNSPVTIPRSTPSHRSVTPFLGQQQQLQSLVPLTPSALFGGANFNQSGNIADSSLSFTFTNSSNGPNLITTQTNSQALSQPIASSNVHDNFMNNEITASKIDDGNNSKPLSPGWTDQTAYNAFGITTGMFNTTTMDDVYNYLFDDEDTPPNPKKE

O=C(c1ccccc1)c1ccc(O)cc1O
active: [6] 2810 nM | [8] 10000 nM | [9] 2770 nM
not listed: [10]
inactive: all other assays above

C[C@]12CC[C@H]3C(=CCc4cc(O)ccc43)[C@@H]1CCC2=O
active: [6] 12.9 nM | [8] 86 nM | [9] 14.6 nM
not listed: [7]
inactive: all other assays above
